CCT chaperon mod – cytosolic chaperonin activity modulation; purified chaperonin ATPase assay, HTRF ADP detection, 30 min; activity change, % (test concentration not listed), hits read low; 360,000 compounds, 0.3% hits; in the data active means activity change below about -30%; further: on the % scale 0 is the no-effect control and ±100 the full control effect
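Nucleotide hydrolysis assay: TRiC at 20–40 nM final (set by batch activity) with 10 uM ATP, 30 min at 37 °C, in presence of 76 uM compound. Detection by competitive ADP HTRF, 30 min ambient.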
FUS suppressor – suppressors of FUS proteinopathy in yeast; S. cerevisiae FUS-expressing, growth rescue, OD600, 24 h; Potency, µM (highest dose often 76.6 µM), actives largely listed as activators; 390,000 compounds, 0.24% hits;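 further: potency means the concentration at half of the fitted maximal effect; plate controls were DMSO vehicle for no effect and reference control for full effect; nearly all actives have a fitted effect of over 55% in size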
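Toxicity suppression screen in FUS-yeast. Cells induced with 2% galactose, starting OD 0.005, treated 24hr at 30C with compounds at multiple final concentrations; growth by OD600.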
Mm-Cpn inhibitor – M. maripaludis TRiC chaperonin inhibition. purified Mm-Cpn ATPase, ADP Transcreener TR-FRET. Potency, µM (top dose mostly 76.9 µM), without a hit: at the top dose activity, negative = inhibition, actives largely listed as inhibitors. 330,000 compounds, 0.031% hits; further: potency means the concentration at half of the fitted maximal effect; on the % scale 0 is the no-effect control and ±100 the full control effect; nearly all actives have a fitted effect of over 80% in size
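ATPase read-out: TR-FRET ADP immunoassay (anti-ADP Eu cryptate vs ADP-d2), ex 320 nm, em 590/665 nm; signal drops as ADP forms. Enzyme 25 nM, ATP 10 uM, 30 min at 37°C after 10 min compound preincubation.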
TDP43 rescue – rescues yeast growth from TDP-43 toxicity; 410,000 compounds, 1.8% hits; Potency, µM (highest dose often 46.1 µM), for the others: top-dose growth rescue (activation), most hits filed as activators; TDP-43 expressing yeast growth rescue, BacTiter-Glo, 24 h; further: potency means the concentration at half of the fitted maximal effect; % of control where 0% means no effect; nearly all actives have a fitted effect of over 50% in size
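Cell-based yeast growth screen: TDP-43 expression induced in galactose, inoculum OD600=0.02 after raffinose pregrowth to mid-log. Read-out BacTiter-Glo luminescence at 24 hr, 30 deg C; inhibition of toxicity seen as signal increase.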
Abeta rescue – A-beta toxicity reversal in yeast | yeast expressing A-beta42, growth rescue, OD600, 48 h; response scale: 0% DMSO, 100% iron-clioquinol control | Potency, µM (series often up to 46.1 µM), hits mostly activators | 410,000 compounds, 0.063% hits | AID 1347071; further: potency means the concentration at half of the fitted maximal effect; nearly all actives have a fitted effect of over 55% in size
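Yeast A-beta toxicity model in growth medium with pinned compounds, 48 h at 30 C; growth read as absorbance at 600 nm. Normalized to FeCl3/clioquinol equimolar mix (positive) and DMSO (negative).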
aSyn rescue – alpha-synuclein toxicity inhibition in yeast. 370,000 compounds, 0.14% hits. Yeast expressing alpha-synuclein, growth rescue, BacTiter-Glo, 24 h. Potency, µM (titrated, usually from 46.1 µM), inactives show at the top dose growth rescue (activation), usual class: activators. AID 652106; further: potency means the concentration at half of the fitted maximal effect; % of control where 0% means no effect; nearly all actives have a fitted effect of over 65% in size
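Rescue of yeast growth: cells expressing toxic alpha-synuclein, induced in galactose at OD600 0.02, incubated with compound 24 h at 30 C. ATP luminescence quantified growth; inhibitors of toxicity appear as activators.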
Starred values were filed as active, the others as inactive; i = inactive; ? = inconclusive; . = no result shown; [ ] = remark or other dose. Only some compounds are listed: those with a hit (about 2.3% of all), similar ones and a draw of the others. Unless noted, the call rests on the fitted dose curve; in most records, active means well fitted curve in the direction sought with a large enough effect; inconclusive means small, poorly fitted or top-dose-only effect, or another doubt; inactive means no such curve, though single readings can be large; an effect the other way counts as inactive or inconclusive.

SMILES	CCT chaperon mod	FUS suppressor	Mm-Cpn inhibitor	TDP43 rescue	Abeta rescue	aSyn rescue
Cc1cc2nc3ccc(=[N+](C)C)cc-3sc2cc1N	2.6	?	31.6µM*	-56.3%	i	-48.6%
O=C(CCCc1cccs1)Nc1nc2c(s1)CCCC2	0.3	i	0.0%	12.6µM*	?	-15.2%
O=C(NCc1ccc(C(=O)N2CCCC2)cc1)c1cccc(Br)c1	.	i	.	.	.	.
CC1C(=O)N(Cc2cn(Cc3ccco3)nn2)CCS(=O)(=O)N1Cc1ccc(-c2ccccc2)cc1 (configuration not stated)	-1.3	?	.	25.8%	i	7.6%
N#Cc1nc(-c2ccc(OCc3ccc(Cl)cc3)cc2)oc1N1CCCC1	.	.	.	.	.	5.9%
Oc1cc(O)c(/C=C/c2ccnc3ccccc23)c(O)c1	.	.	.	.	.	-3.5%
Cc1cccc(C)c1NC(=O)Cn1nnc(-c2ccc(N3CCOCC3)cc2)n1	-0.5	i	-0.9%	19.3%	i	-3.9%
C[C@H](NC(=O)/C(C#N)=C/c1ccc(O)c(O)c1)c1ccccc1	.	.	.	.	.	0.3%
CCc1ccc(-c2nc(CN3CCCC(C(=O)N4CCN(c5cc(Cl)ccc5C)CC4)C3)c(C)o2)cc1 (configuration not stated)	.	?	.	0.8%	i	.
Cc1ccc(C(=O)NCc2ccc(Cl)c(Cl)c2)o1	-0.4	i	0.7%	?	i	-9.4%
CC(C)Cn1cc(C(=O)N2CCN(c3cccc(Cl)c3)CC2)c2c3ccccc3n(C)c2c1=O	.	35.5µM*	.	-9.7%	i	.
COc1ccc(-c2ccnc3c(Br)c(C)nn23)cc1	1.3	i	-8.0%	11.2µM*	i	0.0%[1.84 µM]
CSc1cccc(N2CC(C(=O)N(Cc3nnc(-c4ccccc4Cl)o3)C3CC3)CC2=O)c1 (configuration not stated)	1.8	i	-2.6%	-0.9%	i	10.5%
O=C(NCCCOc1ccc([N+](=O)[O-])cc1Cl)OCc1ccccc1	-1.6	.	.	15.8µM*	i	?
O=C(CSc1cccc(C(F)(F)F)c1)NCc1ccccc1	0.5	i	-1.3%	11.2µM*	i	3.6%
Cc1cc(C)n2c(Nc3ccccc3)c(-c3ccc(C)o3)nc2n1	.	.	.	.	.	-15.0%
CC(C)c1ccc(Nc2c(-c3ccccc3O)nc3cnccn23)cc1	.	i	.	25.1µM*	i	.
C=Cc1ccc(C(=O)N2CCC(n3nnc4ncccc43)CC2)cc1	.	i	.	.	.	.
O=C(Nc1nccs1)C(Br)C(Br)c1ccccc1 (configuration not stated)	0.9	i	-3.6%	10µM*	i	0.4%
Nc1ncnc2nc(-c3ccc(N4CCOCC4)nc3)cc(-c3cccc(Br)c3)c12	.	.	.	.	.	20.6µM*
Fc1ccccc1Cn1ccc2ccc(-c3ccc4ccn(Cc5ccccc5F)c4c3)cc21	.	i	.	.	.	.
CC1=CC(=C(c2ccc(N)cc2)c2ccc(N)cc2)C=CC1=N	.	.	.	.	.	-54.7%
CC1CCN(c2ccc(C(=O)O)cc2NS(=O)(=O)c2ccccc2[N+](=O)[O-])CC1	.	i	.	.	.	.
Cc1cccc(NC(=S)NC(=O)C2CC2)c1	.	.	1.0%	.	.	.
CCCCOc1ccc(C(=O)N2CCC(c3nc4ccccc4o3)CC2)cc1	.	i	.	28.2µM*	i	.
SMILES	CCT chaperon mod	FUS suppressor	Mm-Cpn inhibitor	TDP43 rescue	Abeta rescue	aSyn rescue
CCOC(=O)CC[C@H]1CC[C@]2(CCCN(C(=O)c3ccc4ccccc4n3)C2)O1	.	i	.	.	.	.
Cc1cc(Cl)ccc1-c1nc(NCc2ccccc2)nc2ccsc12	-2.0	i	.	?	i	23.7%
CCN(CC)CCCNC(=O)CSc1nnc(-c2ccncc2)n1-c1ccc(OC)cc1	.	i	.	.	.	.
COc1ccc(/C=C(/C(=O)c2cccs2)N2C=CC=CC2=C(C#N)C#N)cc1	-0.3	i	-4.6%	?	i	17.8µM*
CN(C)CCCNc1nccc(N2CCN(C)CC2)n1	.	.	.	.	.	-2.0%
CCCCCCCCN1C(=O)[C@@H](CC(=O)N2CCSCC2)C[C@@]2(C(=O)OC)C1=C[C@H](C(C)C)O[C@@H]2C1CC1	.	4.47µM*	.	.	.	.
COc1cccc(-c2cnc3c(NC=O)cc(-c4cc(OC)c(OC)c(OC)c4)cn23)c1	1.3	28.2µM*	.	?	i	-19.1%
Cc1c(C(=O)NCCSCc2ccc(Cl)cc2Cl)cccc1[N+](=O)[O-]	-2.0	i	0.3%	14.1µM*	i	24.7%
Cc1cccc(-c2nc(CCNC(=O)Cc3ccc(F)cc3)cs2)c1	.	i	.	28.0%	i	.
CC1(C)C(=O)C=CC(=O)C(C)(C)C(=O)C=CC(=O)C(C)(C)C2=CC=C(O2)C(C)(C)C(=O)C=CC1=O	-4.0	.	.	15.8µM*	i	8.4%
COc1ccc(-c2cc(C(=O)Nc3ccc(S(=O)(=O)Nc4ncccn4)cc3)c3ccccc3n2)cc1	1.5	i	-1.3%	-1.2%	i	-10.2%
Cc1cccc(N2C(=O)C(Oc3ccc(Cl)cc3Cl)C2C=O)c1C (configuration not stated)	-1.5	.	-0.2%	15.8µM*	i	-51.3%
COc1ccc2c(c1)C=C/C2=C/c1ccc(N(C)C)cc1	.	.	.	.	.	-8.2%
NC(=O)[C@H]1CC2(CC(c3cccc(NC(=O)[C@H]4CCC(=O)N4)c3)=NO2)CN1C(=O)CC(c1ccccc1)c1ccccc1 (some centres not stated)	-2.6	?	1.8%	1.5%	i	-4.7%
COc1ccc(-n2c(SCC(=O)Nc3nccs3)nc3sc4c(c3c2=O)CCN(C)C4)cc1	1.9	28.2µM*	-15.9%	-18.5%	i	5.7%
CC[C@@]1(c2cccc(Cl)c2)C(=O)N(C(=O)OC(C)C)N1C(=O)OC(C)C	.	i	.	.	.	.
Cc1cccc(-c2nc(CSCC(=O)NCCc3ccc(Cl)cc3)c(C)o2)c1	.	?	.	25.1µM*	i	.
CCCN1C(=O)/C(=C/c2ccc(C)s2)NC1=S	1.8	i	1.2%	11.2µM*	i	-7.8%
COc1ccc(-c2nc3ccc(Cl)cn3c2Cc2cccc(Cl)c2)cc1OC	1.1	i	.	35.5µM*	i	3.2%
NC12CCc3c(no[n+]3[O-])C1(O)CC(c1ccccc1)=[N+]2[O-] (configuration not stated)	2.8	i	0.1%	2.8%	i	-9.4%
CC1(C)C2CCC1(C)C(OC(=O)c1ccccc1C(=O)O)C2 (configuration not stated)	0.5	i	-1.8%	-15.8%	i	9.4%
Cc1ccc(S(=O)(=O)N(CC(=O)N2CCN(c3ccc(F)cc3)CC2)C2CCCCC2)cc1	0.2	?	-0.1%	20µM*	i	8.7%

Source: PubChem BioAssay (National Center for Advancing Translational Sciences (NCATS))
